# Values of other authors, collected in PubChem BioAssay AID977611.
# In all, about 3,900 compounds went through this assay and about 3,900 (100%) were called active. Cut-off not given; nearly all actives show Kd up to about 4200 µM. The set was probably picked from earlier hits. Some of the results follow. Where a SMILES comes first, the peptide text is derived from it. Square brackets hold non-standard residues; d marks the D form. Residues, ends and D or L forms follow the SMILES beside them. Peptide text beside a SMILES is read from it. [ ]: non-standard residue; d: D form. The star is where a group is joined. Lys(Me3) = C[N+](C)(C)CCCC[C@H](N)C(=O)O; Orn(CH(NH2)2) = NC(N)NCCC[C@H](N)C(=O)O; X1 = C[C@H](Cc1ccc(O)cc1)N*; Leu(ol) = CC(C)C[C@H](N)CO
# Assay: PubChem AID 977611
# Details: PDB protein-ligand complexes, literature Kd
smiles,measurement,setting,value
CC[C@H](C)[C@H](N)C(=O)N[C@@H](CCC(N)=O)C(=O)N1CCC[C@H]1C(=O)N1CCC[C@H]1C(=O)N1CCC[C@H]1C(=O)N[C@H](C(=O)N[C@@H](CC(N)=O)C(=O)N[C@@H](CCCNC(N)N)C(=O)N[C@@H](CC(N)=O)C(=O)N[C@@H](CC(C)C)C(=O)N[C@@H](CCCCN)C(=O)N1CCC[C@H]1C(=O)N[C@@H](CC(=O)O)C(=O)N[C@H](C=O)CCCNC(N)N)C(C)C (H-IQPPPVN[Orn(CH(NH2)2)]NLKPD[Orn(CH(NH2)2)]-aldehyde),Kd,"protein: GROWTH FACTOR RECEPTOR-BOUND PROTEIN 2 SH3 DOMAIN, PDB entry 2vwf",8.7 µM (active)
CN1C=CN(CCCN2c3ccccc3Sc3ccc(C(F)(F)F)cc32)C=C1,Kd,"protein: human calmodulin (CaM), PDB entry 1ctr",1 µM (active)
COC(=O)c1cc(N)cc(-c2c(C)noc2C)c1,Kd,"protein: ATPase family AAA domain-containing protein 2 ATAD2A bromodomain, PDB entry 4tte",202 µM (active)
Cn1cc(O[C@@H]2O[C@H](CO)[C@H](O)[C@H](O)[C@H]2O)c2ccccc21,Kd,"protein: PA-I galactophilic lectin, PDB entry 4ljh",19.4 µM (active)
CC(=O)NCCCC[C@H](NC(=O)[C@@H](NC(=O)CNC(=O)CNC(=O)[C@@H](NC(=O)[C@@H](N)CO)[C@@H](C)O)C(C)C)C(=O)N[C@@H](CCCCN)C(=O)N1CCC[C@H]1C(=O)N[C@@H](Cc1cnc[nH]1)C(=O)N[C@@H](CCCNC(N)N)C(=O)N[C@@H](Cc1ccc(O)cc1)C(=O)N[C@@H](CCCCN)C(=O)N[C@@H](CS)C(=O)O,Kd,"protein: Histone acetyltransferase PCAF, PDB entry 2rnx",402 µM (active)
CC[C@H](C)[C@H](NC(=O)[C@H](Cc1cnc[nH]1)NC(=O)[C@@H](NC(=O)[C@H](CCCNC(N)N)NC(=O)[C@H](CCCCN)NC(=O)[C@@H](N)CCCNC(N)N)[C@@H](C)CC)C(=O)NCC(=O)N1CCC[C@H]1C(=O)NCC(=O)N[C@@H](CCCNC(N)N)C(=O)N[C@@H](C)C(=O)N[C@@H](Cc1ccccc1)C(=O)N[C@@H](Cc1ccc(O)cc1)C(=O)N[C@@H](C)C(=O)N[C@H](C=O)[C@@H](C)O,Kd,"protein: anti-HIV-1 Fab 537-10D, PDB entry 3ghe",1.3 µM (active)
CC(C)[C@H](NC(=O)CNC(=O)CNC(=O)[C@@H](NC(=O)[C@H](C)N)[C@@H](C)O)C(=O)N[C@@H](CCCC[N+](C)(C)C)C(=O)N[C@@H](CCCCN)C(=O)N1CCC[C@H]1C(=O)N[C@@H](Cc1cnc[nH]1)C(=O)N[C@@H](CCCNC(N)N)C(=O)N[C@H](C)Cc1ccc(O)cc1 (H-ATGGV[Lys(Me3)]KPH[Orn(CH(NH2)2)]-X1),Kd,"protein: PHD finger protein 1, PDB entry 2m0o",4.2 µM (active)
O[C@@H]1[C@H](O)[C@@H](O[P+](O)(O)O)[C@H](O[P+](O)(O)O)[C@@H](O)[C@@H]1O[P+](O)(O)O,Kd,"protein: Ligand-Binding Domain of rat InsP3 Receptor, PDB entry 3t8s",0.00282 µM (active)
same,Kd,"protein: Rabphilin-3A, PDB entry 4np9",9.4 µM (active)
Nc1ncnc2c1ncn2[C@@H]1O[C@@H]2CO[P+](O)(O)O[C@@H]3[C@H](O)[C@@H](CO[P+](O)(O)O[C@@H]1[C@@H]2O)O[C@H]3n1cnc2c1NC(N)NC2=O (some centres undefined),Kd,"protein: Stimulator of interferon genes protein, PDB entry 4loi",0.17 µM (active)
Nc1ncnc2c1ncn2[C@@H]1O[C@@H]2CO[P+](O)(O)O[C@@H]3[C@H](O)[C@@H](CO[P+](O)(O)O[C@H]2[C@H]1O)O[C@H]3n1cnc2c1NC(N)NC2=O (some centres undefined),Kd,"protein: Stimulator of interferon genes protein, PDB entry 4ksy",0.00379 µM (active)
same,Kd,"protein: Stimulator of interferon genes protein, PDB entry 4loh",0.11 µM (active)
same,Kd,"protein: Stimulator of interferon genes protein, PDB entry 4loj",0.3 µM (active)
NC1NC(=O)c2ncn([C@@H]3O[C@@H]4CO[P+](O)(O)O[C@H]4[C@H]3O)c2N1 (some centres undefined),Kd,"protein: Diguanylate cyclase, PDB entry 4kg1",0.274 µM (active)
CSCC[C@H](NC(=O)[C@@H]1CCCN1C(=O)[C@@H](NC(=O)[C@H](CCCNC(N)N)NC(=O)[C@H](CO)NC(=O)CN)[C@@H](C)O[P+](O)(O)O)C(=O)N[C@@H](Cc1ccc(O)cc1)C(=O)NCC(=O)O (HELM PEPTIDE1{G.S.[NC(N)NCCC[C@H](N[*:1])C(=O)[*:2]].[C[C@@H](O[P+](O)(O)O)[C@H](N[*:1])C(=O)[*:2]].P.M.Y.G}$$$$V2.0),Kd,"protein: RNA polymerase-associated protein RTF1 homolog, PDB entry 4l1u",5.45 µM (active)
CC(C)C[C@H](NC(=O)[C@H](CC(C)C)NC(=O)[C@H](CCCNC(N)N)NC(=O)[C@H](CO)NC(=O)[C@H](CC(C)C)NC(=O)[C@H](CCCNC(N)N)NC(=O)[C@@H]1CCCN1C(=O)CN)C(=O)N[C@@H](CO)C(=O)N[C@@H](Cc1ccc(O)cc1)C(=O)N[C@@H](C)C(=O)O (HELM PEPTIDE1{G.P.[NC(N)NCCC[C@H](N[*:1])C(=O)[*:2]].L.S.[NC(N)NCCC[C@H](N[*:1])C(=O)[*:2]].L.L.S.Y.A}$$$$V2.0),Kd,"protein: rat Tom20(translocases of outer mitochondrial membranes), PDB entry 1om2",20 µM (active)
CC(C)C[C@@H](CO)NC(=O)[C@H](CO)NC(=O)[C@H](CCCNC(N)N)NC(=O)[C@H](CC(C)C)NC(=O)[C@H](CO)NC(=O)[C@H](C)NC(=O)[C@H](CC(C)C)NC(=O)[C@@H]1CCCN1C(=O)[C@H](Cc1ccc(O)cc1)NC(=O)[C@H](CC(C)C)NC(=O)[C@@H](N)CCC(=O)O (H-ELYPLASL[Orn(CH(NH2)2)]S[Leu(ol)]),Kd,"protein: ALIX, PDB entry 2r05",7 µM (active)
CC(C)[C@H](NC(=O)[C@H](CCC(=O)O)NC(=O)[C@H](C)NC(=O)[C@H](Cc1ccc(O)cc1)NC(=O)[C@H](CO)NC(=O)[C@@H]1CCCN1C(=O)[C@@H]1CCCN1C(=O)[C@H](C)NC(=O)[C@@H](N)CCC(=O)O)C(=O)O (H-EAPPSYAEV-OH),Kd,"protein: 3rd WW domain of Human Nedd4, PDB entry 4n7h",3.3 µM (active)
CC(C)C[C@H](NC(=O)[C@H](CO)NC(=O)[C@H](CCCNC(N)N)NC(=O)[C@H](CC(C)C)NC(=O)[C@H](CO)NC(=O)[C@@H](NC(=O)[C@H](CC(C)C)NC(=O)[C@@H]1CCCN1C(=O)[C@H](Cc1ccc(O)cc1)NC(=O)[C@H](CC(C)C)NC(=O)[C@@H](N)CCC(=O)O)[C@@H](C)O)C(=O)O (H-ELYPLTSL[Orn(CH(NH2)2)]SL-OH),Kd,"protein: ALIX, PDB entry 2r02",8 µM (active)
